The values that follow come from PubChem BioAssay AID1851 (National Center for Advancing Translational Sciences (NCATS), 2009).

Values joined by “and” are separate entries in the source; they are usually repeats but may differ in a detail not shown here. Equal values may be shown once. About 5,100 (32%) of roughly 16,000 compounds were called active. Another 25% or so got no clear call; they are omitted. This is one part of the list. Unmarked numbers belong to inactive results. The call rests on the fitted dose curve; in most records, active means well fitted curve in the direction sought with a large enough effect; inconclusive means small, poorly fitted or top-dose-only effect, or effect the other way; inactive means no such curve, though single readings can be large or run the other way.
On the % scale 0 is the no-effect control and ±100 the full control effect.

In this experiment the target is Cytochrome P450 3A4 (Homo sapiens) (UniProt P08684). In words: Cytochrome panel assay with activity outcomes. The settings on record: recombinant CYP, pro-luciferin dealkylation, luminescence, p450-cyp3a4; series mostly up to 57.1 µM; activity, negative = inhibition: at the top concentration.
Sequence of Cytochrome P450 3A4 (Homo sapiens) (P08684 whole entry, looked up): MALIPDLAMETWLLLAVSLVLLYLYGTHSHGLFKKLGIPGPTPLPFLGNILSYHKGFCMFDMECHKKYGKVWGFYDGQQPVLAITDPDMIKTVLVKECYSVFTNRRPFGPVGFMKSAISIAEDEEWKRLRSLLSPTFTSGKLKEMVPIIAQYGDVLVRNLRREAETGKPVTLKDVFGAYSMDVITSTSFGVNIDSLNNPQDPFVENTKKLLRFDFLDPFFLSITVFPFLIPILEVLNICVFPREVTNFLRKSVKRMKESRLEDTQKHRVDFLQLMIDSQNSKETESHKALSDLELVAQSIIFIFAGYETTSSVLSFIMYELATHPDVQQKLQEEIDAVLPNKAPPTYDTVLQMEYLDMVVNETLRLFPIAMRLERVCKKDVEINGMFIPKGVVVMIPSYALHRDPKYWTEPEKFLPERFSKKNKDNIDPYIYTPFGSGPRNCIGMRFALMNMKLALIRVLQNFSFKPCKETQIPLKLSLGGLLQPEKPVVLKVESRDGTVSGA
In the case of `CCOC(=O)Nc1ccc(S(=O)(=O)NCc2ccccc2)cc1`, the “activity, negative = inhibition” value was -5.85%.
On the same count and under the same terms, under `Cc1nc(SCC(=O)Nc2c(C)nn(C)c2C)c2cnn(-c3ccccc3)c2n1` stands -11.2% [at 2.29 µM].
Broadly, the AC50 is the concentration giving half of the maximal activity seen. For `Nc1ncnc2nc(N3CCN(CCO)CC3)[nH]c12`, the activity, negative = inhibition is -3.68% [at 11.4 µM].
On the same count and under the same terms, under `CN(C)Cc1ccc(-c2cc3onc(-c4ccccc4)c3c(=O)n2C)cc1` stands 8.36% [at 11.4 µM]; under `CS(=O)(=O)N1CCC2(CCN(C(=O)Nc3cccc(C#N)c3)CC2)CC1`, -0.782%.
On to `CCN1CCN(C(=O)N[C@H](C(=O)N[C@@H]2C(=O)N3C(C(=O)O)=C(CSc4nnnn4C)CS[C@@H]23)c2ccc(O)cc2)C(=O)C1=O`, for which the activity, negative = inhibition is -6.92% [at 25.6 µM].
Regarding `NCCCCCCCCCCNS(=O)(=O)c1cccc2c(Cl)cccc12`, the AC50 is 2.51 µM (active).
`Cc1c(Cl)cccc1NC(=O)CCC(=O)NNC(=O)c1ccco1`: the activity, negative = inhibition is 1.8% [at 2.29 µM].
Take `C=CCn1c(SCC(=O)N2CCc3ccccc3C2)nc2ccccc2c1=O`: the AC50 was 2.51 µM (active).
Same read-out and setting: under `O=S(=O)(Nc1ccc(Cc2ccncc2)cc1)c1cccs1` stands 0.355 µM (active).
As for `CCOC(=O)Cc1c(C)nc2c(C#N)c[nH]n2c1=O`, the “activity, negative = inhibition” value is -0.582%.
As for `CCCCCC1CCC(C(=O)NNC(=S)NCC)CC1` (stereo not drawn), the activity, negative = inhibition was -1.07% [at 2.29 µM].
For `O=C(CSc1ccc(Cl)cc1)Nc1ccc(N2CCN(C(=O)c3ccc(Cl)cc3)CC2)cc1`, the AC50 was 0.891 µM (active).
For `Cc1ccc2c(CC(=O)OCc3cc(=O)n4c(n3)sc3ccccc34)coc2c1`, the AC50 is 7.94 µM (active).
Same read-out and setting: to `COc1ccccc1CNc1ncnc2ccc(-c3ccc4c(c3)OCO4)cc12` belongs 1.26 µM (active).
As for `CC(C)Cn1c(=O)n(C)c(=O)c2[nH]cnc21`, the AC50 is 3.98 µM (active).
On to `Cc1nc(C(=O)Nc2ccc(Cl)cc2Cl)nn1-c1cc(OC(C)C)c(Cl)cc1Cl`, for which the “activity, negative = inhibition” value is -10.6%.
Turning to `O=S(=O)(NCCCCCCc1ccccc1)c1cccc2c(Cl)cccc12`, the AC50 was 2.51 µM (active).
As to `Cc1noc(C)c1-c1nccc(-n2ccnc2)n1`, the AC50 is 1.26 µM (active).
Take `CSc1nnnc2ccccc12`: the activity, negative = inhibition was -8.64% [at 11.4 µM].
For `COc1ccccc1-c1nc(NCc2ccccc2)c2ccccc2n1`, the AC50 was 3.98 µM (active).
As for `COc1ccc2nccc(SCC(=O)O)c2c1`, the activity, negative = inhibition was -8.31% [at 11.4 µM].
On to `CC1=N[C@@](C)(COC(=O)[C@]2(C)N[C@](C)(CO)CO2)COC1=O`, for which the activity, negative = inhibition was -22.8% [at 11.4 µM].
On to `CO[C@@H]1COC(=O)CCC[C@@H](C)[C@H](OC)COC(=O)CCC[C@H]1C`, for which the activity, negative = inhibition is -19.8% [at 11.4 µM].
In the case of `COc1ccc2c(Cl)c(C(=O)NCCCn3ccnc3)sc2c1Cl`, the AC50 was 0.501 µM (active).
Still for that read-out and setting: to `NCCCCCCNS(=O)(=O)c1cccc2c(Cl)cccc12` belongs 3.98 µM (active) and 2.51 µM (active).
As to `CCCc1cc(=O)[nH]c(=S)[nH]1`, the activity, negative = inhibition was -10.8% [at 25.6 µM].
The same measure, in the same setting: to `CC(C)(C)OC(=O)COc1cc(OCC(=O)OC(C)(C)C)c2c(=O)cc(-c3ccccc3)oc2c1` belongs 12.7%; to `c1ccc(-c2nnn(CCN3CCCCC3)n2)cc1`, -9.98% [at 11.4 µM]; to `CCC(=O)NNc1cc(=O)c2c(=O)n(C)c(=O)n(C)c2[nH]1`, 1.3% [at 2.29 µM].
In the case of `COc1ncc2nc(-c3ccc(Cl)cc3)c(=O)n(C[C@H]3CCCO3)c2n1`, the half-maximal activity concentration (AC50) was 10 µM (active).
For the compound `Cc1cc(C)c(C#N)c(Oc2ccc(F)cc2)n1`, the AC50 is 8.91 µM (active).
With `COCCNC(=O)c1onc(CSc2cccc(Cl)c2)c1C(=O)O`, the “activity, negative = inhibition” value is -29%.
The same measure, in the same setting: to `CC1(C)O[C@H]2[C@@H](O1)[C@@H](On1nnc3ccc(Cl)cc31)O[C@@H]2[C@@H]1COC(C)(C)O1` belongs -24.7% [at 11.4 µM].
As for `Cc1oc(-c2ccccc2F)nc1CS(=O)(=O)CC(=O)NCCCN(C)C1CCCCC1`, the AC50 was 10 µM (active).
Same read-out and setting: under `CC(C)CNCC(=O)N1c2ccccc2Sc2ccccc21` stands 11.2 µM (active).
Turning to `CNS(=O)(=O)c1ccccc1C(=N)c1ccccc1`, the activity, negative = inhibition is -6.85% [at 11.4 µM].
Still for that read-out and setting: to `CN(C)CCNc1nc2c(c(=O)n(C)c(=O)n2C)n1C` belongs -5.65% [at 11.4 µM]; to `CSc1ccc(NC(=O)Nc2cc(C)ccn2)cc1`, -14.7% [at 11.4 µM].
The same measure, in the same setting: under `COC(=O)CSc1ccc2nnc(-c3ccc(F)cc3)n2n1` stands 2.79%; under `COc1ccc(/C=C(/NC(C)=O)C(=O)O)cc1`, 4.62% [at 2.29 µM].
As for `O=C(NCc1n[nH]c(=S)n1-c1cccc(Cl)c1)c1ccc(S(=O)(=O)N2CCCC2)cc1`, the AC50 is 4.47 µM (active).
With `Nc1nc(N)nc(CCCc2nc(N)nc(N)n2)n1`, the activity, negative = inhibition is -12.5% [at 11.4 µM].
